“And” between values parts separate entries of the source, which are not always exact repeats. Equal values may be shown once. The source made the active and inactive calls. Cut-off read from the data, not from the text of the source, unless noted: active = nuclear beta-catenin stimulation mostly above about 4.2% (no sharp cut-off); inactive = mostly below about 10%.
experiment: P. berghei load reduction in hepatocytes – cell-based, HepG2, luciferase luminescence, HepG2 viability, primary screen (AID 624349; in the data active = parasite load remaining mostly below about 12%, no sharp cut-off; inactive = mostly above about 10%;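 note: 100% = mean of DMSO negative control wells on the same plate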); conditions: P. berghei liver stage in HepG2, luciferase luminescence, concentration not given here; parasite load remaining: stronger effect = lower value; viability: measured here: HepG2 viability without parasites

SMILES	parasite load remaining	viability
CN(C)C(=S)SSC(=S)N(C)C	69.7% (inactive) and -0.72% (inactive)	84.1% and 106%
CN1C[C@H](CNC(=O)OCc2ccccc2)C[C@@H]2c3cccc4c3c(cn4C)C[C@H]21	77.5% (inactive) and 64.4% (inactive)	74.4% and 69.2%
COP(=S)(OC)Oc1ccc(Sc2ccc(OP(=S)(OC)OC)cc2)cc1	25% (inactive)	137%

experiment: Wnt pathway potentiators raising nuclear beta-catenin – imaging, WNT3A-conditioned medium, mouse C2C12, NPC library, primary screen (AID 1117326); conditions: at 10 µM, stronger effect = higher value; note: reference of the scale not given here

SMILES	nuclear beta-catenin stimulation
C=CCN1CC[C@]23CCCC[C@H]2[C@H]1Cc1ccc(O)cc13	3.5% (inactive)
COc1cccc2c1C(=O)c1c(O)c3c(c(O)c1C2=O)C[C@@](O)(C(=O)CO)CC3OC1CC(N2CCOC(OC)C2)C(O)C(C)O1 (some centres not stated)	13.6% (active)
CC1(C)[C@H](C=C(Cl)Cl)[C@@H]1C(=O)OCc1c(F)c(F)cc(F)c1F	-2.8% (inactive)
CCOC(=O)c1ccccc1C(=O)OCC	-0.2% (inactive)
Fc1cc(Br)ccc1CBr	-0.7% (inactive)
CCOC(=O)C=C(C)C=CC[C@@H](C)CCCC(C)C	0.8% (inactive)
CN(C)C(=S)SSC(=S)N(C)C	68.4% (active)
COC(=O)C(Cl)C(=O)OC	0.3% (inactive)
O=C(NC(=O)c1c(F)cccc1F)Nc1ccc(Cl)c(Oc2ncc(C(F)(F)F)cc2Cl)c1	1.2% (inactive)
c1ccc2c(c1)Sc1ccccc1N2CC1CN2CCC1CC2 (configuration not stated)	50.9% (active)
COc1ccc2c(c1OC)C(=O)O[C@H]2[C@@H]1c2cc3c(cc2CCN1C)OCO3	-0.8% (inactive)
CN1C[C@H](CNC(=O)OCc2ccccc2)C[C@@H]2c3cccc4c3c(cn4C)C[C@H]21	53.7% (active)
O=C1NCN(c2ccccc2)C12CCN(CCCOc1ccc(F)cc1)CC2	0.4% (inactive)
COP(=S)(OC)Oc1ccc(Sc2ccc(OP(=S)(OC)OC)cc2)cc1	5.7% (inactive)

same assay, conditions: stimulation, at 2 µM, stronger effect = higher value

SMILES	nuclear beta-catenin stimulation [%]
C=CCN1CC[C@]23CCCC[C@H]2[C@H]1Cc1ccc(O)cc13	0.3
COc1cccc2c1C(=O)c1c(O)c3c(c(O)c1C2=O)C[C@@](O)(C(=O)CO)CC3OC1CC(N2CCOC(OC)C2)C(O)C(C)O1 (some centres not stated)	47.6
CC1(C)[C@H](C=C(Cl)Cl)[C@@H]1C(=O)OCc1c(F)c(F)cc(F)c1F	-1.8
CCOC(=O)c1ccccc1C(=O)OCC	-0.3
Fc1cc(Br)ccc1CBr	13
CCOC(=O)C=C(C)C=CC[C@@H](C)CCCC(C)C	-0.1
CN(C)C(=S)SSC(=S)N(C)C	48.7
COC(=O)C(Cl)C(=O)OC	6.8
O=C(NC(=O)c1c(F)cccc1F)Nc1ccc(Cl)c(Oc2ncc(C(F)(F)F)cc2Cl)c1	-0.3
c1ccc2c(c1)Sc1ccccc1N2CC1CN2CCC1CC2 (configuration not stated)	-0.7
COc1ccc2c(c1OC)C(=O)O[C@H]2[C@@H]1c2cc3c(cc2CCN1C)OCO3	7.9
CN1C[C@H](CNC(=O)OCc2ccccc2)C[C@@H]2c3cccc4c3c(cn4C)C[C@H]21	5.7
O=C1NCN(c2ccccc2)C12CCN(CCCOc1ccc(F)cc1)CC2	8.5
COP(=S)(OC)Oc1ccc(Sc2ccc(OP(=S)(OC)OC)cc2)cc1	-0.8

experiment: stimulators of insulin release from INS-1E, primary screen, cell-based, 5 mM glucose, NPC library (AID 1117329;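 active = compound raises insulin release from rat beta cells at 5 mM glucose, no numeric limit stated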; note: reference of the scale not given here); conditions: rat INS-1E insulin secretion, at 10 µM, stronger effect = higher value

SMILES	insulin secretion stimulation
C=CCN1CC[C@]23CCCC[C@H]2[C@H]1Cc1ccc(O)cc13	12.2% (inactive)
COc1cccc2c1C(=O)c1c(O)c3c(c(O)c1C2=O)C[C@@](O)(C(=O)CO)CC3OC1CC(N2CCOC(OC)C2)C(O)C(C)O1 (some centres not stated)	1.1% (inactive)
CC1(C)[C@H](C=C(Cl)Cl)[C@@H]1C(=O)OCc1c(F)c(F)cc(F)c1F	0.45% (inactive)
CC(C)(C)c1ccc(O)cc1	0% (inactive)
CCOC(=O)c1ccccc1C(=O)OCC	2.85% (inactive)
CCOC(=O)C=C(C)C=CC[C@@H](C)CCCC(C)C	1.05% (inactive)
O=C(NC(=O)c1c(F)cccc1F)Nc1ccc(Cl)c(Oc2ncc(C(F)(F)F)cc2Cl)c1	0.25% (inactive)
c1ccc2c(c1)Sc1ccccc1N2CC1CN2CCC1CC2 (configuration not stated)	11.5% (inactive)
COP(=S)(OC)Oc1ccc(Sc2ccc(OP(=S)(OC)OC)cc2)cc1	0.05% (inactive)

experiment: growth inhibition of GSK3B-pretreated HCT116 cells – cell-based, CellTiter-Glo, 0.2 to 20 µM (AID 1117336;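 active = compounds lowering colon cancer cell viability after pretreatment blocking the GSK3B kinase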); conditions: HCT116 viability after GSK3B inhibitor, at 20 µM, stronger effect = higher value

SMILES	viability decrease
CC(C)(C)c1ccc(O)cc1	-1.5% (inactive)
Fc1cc(Br)ccc1CBr	3.1% (inactive)
CN(C)C(=S)SSC(=S)N(C)C	65% (active)
COC(=O)C(Cl)C(=O)OC	51.9% (active)
COc1ccc2c(c1OC)C(=O)O[C@H]2[C@@H]1c2cc3c(cc2CCN1C)OCO3	19.2% (inactive)
CN1C[C@H](CNC(=O)OCc2ccccc2)C[C@@H]2c3cccc4c3c(cn4C)C[C@H]21	93.3% (active)
O=C1NCN(c2ccccc2)C12CCN(CCCOc1ccc(F)cc1)CC2	84.2% (active)

experiment: inhibition of endothelial tube formation, primary screen, imaging, VEGF stimulated, CD31 staining, tube area, NPC library (AID 1117340;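 active = compound that reduces growth-factor-driven endothelial tube area in a mixed cell culture, no cutoff stated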); conditions: VEGF-stimulated ADSC/ECFC co-culture, at 10 µM, stronger effect = higher value

SMILES	tube area decrease
CC(C)(C)c1ccc(O)cc1	-21.2% (inactive)
Fc1cc(Br)ccc1CBr	-4.2% (inactive)
CN(C)C(=S)SSC(=S)N(C)C	39.3% (inactive)

experiment: GLP1 release stimulators, primary, NCI-H716, NPC library (AID 1117341;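 active = compound raises GLP1 secretion from the human gut endocrine cells, with no numeric limit stated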; note: reference of the scale not given here); conditions: NCI-H716 cells, at 10 µM, stronger effect = higher value

SMILES	GLP1 secretion stimulation
C=CCN1CC[C@]23CCCC[C@H]2[C@H]1Cc1ccc(O)cc13	8.3% (inactive)
COc1cccc2c1C(=O)c1c(O)c3c(c(O)c1C2=O)C[C@@](O)(C(=O)CO)CC3OC1CC(N2CCOC(OC)C2)C(O)C(C)O1 (some centres not stated)	7.5% (inactive)
CC1(C)[C@H](C=C(Cl)Cl)[C@@H]1C(=O)OCc1c(F)c(F)cc(F)c1F	-5.4% (inactive)
CC(C)(C)c1ccc(O)cc1	3.8% (inactive)
CCOC(=O)c1ccccc1C(=O)OCC	0.4% (inactive)
CCOC(=O)C=C(C)C=CC[C@@H](C)CCCC(C)C	-6.5% (inactive)
O=C(NC(=O)c1c(F)cccc1F)Nc1ccc(Cl)c(Oc2ncc(C(F)(F)F)cc2Cl)c1	-8.7% (inactive)
c1ccc2c(c1)Sc1ccccc1N2CC1CN2CCC1CC2 (configuration not stated)	26.8% (active)
COP(=S)(OC)Oc1ccc(Sc2ccc(OP(=S)(OC)OC)cc2)cc1	-8.7% (inactive)

Source: PubChem BioAssay
